This passage reports Potency results from PubChem BioAssay (Tox21).

Results filed as inconclusive are left out. A call without a number means that no potency is given here. Calls of active or inactive are those of the source. The call rests on the fitted dose curve; in most records, active means well fitted activation curve with a large enough effect in the repeat runs; inconclusive means weak or mixed curves; inactive means flat fitted curve, though single readings scatter.

The nature of the assay: A CellTox Green Cytotoxicity Assay to monitor cytotoxicity in HEK293 cells - 40 hour (AID 1224871). Further: nearly all actives have a fitted effect of over 45% in size. The settings on record: CellTox Green fluorescence; series mostly up to 76.8 µM. An excerpt:
National Center for Advancing Translational Sciences [NCATS]
NIH Chemical Genomics Center [NCGC]
U.S. Environmental Protection Agency [EPA]
National Institutes of Environmental Health Sciences [NIEHS]
National Toxicology Program [NTP]
Cell-based models are critical for drug discovery. Determining the natural cytotoxic effects resulting from test compounds is an essential research activity. A CellTox Green Cytotoxicity Assay to monitor cytotoxicity in real time of continues cell culture during 40 hours of the compound treatment was used to screen Tox21 10K library compounds in Hek293 cells. CellTox Green Cytotoxicity Assay is a nonlytic, homogeneous, biofluorescent method to measure cytotoxicity in cell culture after experimental manipulation. The assay system uses a proprietary asymmetric cyanine dye that is excluded from viable cells but preferentially stains the dead cell's DNA. […] Viable cells produce no appreciable increases in fluorescence. Therefore, the fluorescence signal produced by the binding interaction with dead cell DNA is proportional to cytotoxicity.
The mixture of Hek293 cell suspension and reagents were dispensed at 600cells/6 ul/well in 1536-well tissue culture treated black solid bottom plates using a Multidrop dispenser. After the assay plates were incubated at a 37 C/5% CO2 incubator for 5 hours, 23 nL of compounds dissolved in DMSO, positive and negative controls was transferred to the assay plate by a pintool work station. The plates were incubated at 37 C for 40 hours. The fluorescence intensity were measured at 0h, 8h, 16h, 24h, 32h and 40h time points using ViewLux plate reader during compound treatment.
With `Nc1ccc(S(=O)(=O)NC(=O)c2ccccc2)cc1`, the Potency result is “inactive”.
The same measure for `O=[Si]=O`: “inactive”; for `CCc1nccnc1C`: “inactive”; for `COc1ccc(NS(=O)(=O)c2ccc(N)cc2)nn1`: “inactive”.
The same measure for `CCCCCCCCCOCC1CO1` (stereo not given): “inactive”; for `C=C(C)C(=O)OC`: “inactive”; for `N#CCCOCCOCCC#N`: “inactive”.
The same measure for `CCCCCCCC[Si](OCC)(OCC)OCC`: “inactive”; for `CCC(=O)OCCC(C)CCC=C(C)C` (stereo not given): “inactive”; for `Cc1ccc(C(=O)C(=O)O)cc1C`: “inactive”.
Take `CCCCOC(=O)[C@@H](C)Oc1ccc(Oc2ccc(C(F)(F)F)cn2)cc1`: the Potency result was “inactive”.
With `C[C@H](CCC(=O)O)[C@H]1CC[C@H]2[C@@H]3[C@H](O)C[C@@H]4C[C@H](O)CC[C@]4(C)[C@H]3C[C@H](O)[C@]12C` the entry was “inactive”; with `Cc1ccccc1C`, “inactive”; with `CCCCCCCCC(=O)OCC`, “inactive”.
Turning to `CC(=O)Nc1ncc([N+](=O)[O-])s1`, the Potency entry was “inactive”.
The same measure for `O=C1CC[C@H](C(=O)N2CCCCC2)N1`: “inactive”.
`CC(=O)c1ccc(OCC(=O)N2CCCCC2)cc1`: the Potency entry is “inactive”.
With `COc1cc(C=O)ccc1OC(=O)C(C)C` the entry was “inactive”; with `CC1=NN(c2ccc(S(=O)(=O)O)cc2)C(=O)C1N=Nc1ccccc1` (stereo not given), “inactive”; with `CCCCC/C=C/CC(=O)OC`, “inactive”.
With `FC(F)(F)/C(=N\OCC1OCCO1)c1ccc(Cl)cc1` the entry was “inactive”.
`CC(=O)/C=C/c1ccco1`: the Potency entry was “inactive”.
With `C=CC(C)(O)CC/C=C(\C)CC` (stereo not given) the entry was “inactive”; with `OCCCCCCCl`, “inactive”.
With `C=C(C)C(=O)OCCCCCCOC(=O)C(=C)C` the entry was “inactive”; with `CNC(=O)NC`, “inactive”.
With `Cc1ncc([N+](=O)[O-])n1CC(O)CCl` (stereo not given), the Potency entry was “inactive”.
The same measure for `CC(C)(c1ccc(Oc2ccc3c(c2)C(=O)OC3=O)cc1)c1ccc(Oc2ccc3c(c2)C(=O)OC3=O)cc1`: “inactive”; for `F[Si-2](F)(F)(F)(F)F`: “inactive”.
With `C[CH2][Ge]([Cl])([CH2]C)[CH2]C` the entry was “inactive”; with `OC[C@@H](O)[C@H](O)[C@@H](O)[C@@H](O)CO`, “inactive”.
Turning to `CCN(CCO)c1cccc(C)c1`, the Potency result is “inactive”.
The same measure for `CC(C)(C)NCCO`: “inactive”; for `COc1cc2c(Nc3ccc(Br)cc3F)ncnc2cc1OCC1CCN(C)CC1`: “inactive”; for `CC(C)COC(=O)CC(C(=O)OCC(C)C)S(=O)(=O)O` (stereo not given): “inactive”.
For `C=C[Si](C)(C)O[Si](C)(C)C=C`, the Potency entry was “inactive”.
Take `CCOC(=O)CCCCCCCCC(=O)OCC`: the Potency entry is “inactive”.
In the case of `CCCCCC1Nc2cc(C(F)(F)F)c(S(N)(=O)=O)cc2S(=O)(=O)N1` (stereo not given), the Potency entry is “inactive”.
Regarding `O=S(=O)(O)SSS(=O)(=O)O`, the Potency entry is “inactive”.
With `CC(C)=CC(C)(C)C` the entry was “inactive”.
